A short description of experiment [1]: qHTS assay to identify small molecule agonists of the vitamin D receptor (VDR) signaling pathway - cell viability counter screen (AID 743224). Also: series mostly up to about 63 µM; nearly all actives have a fitted effect of over 50% in size. The method, boiled down:
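Counter screen run in the same wells as the VDR-bla reporter assay: CellTiter-Glo luminescence, 30 min at room temperature, after 16 h compound treatment at 37C of cells pre-plated for 4 h.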

The nature of experiment [2]: qHTS assay to identify small molecule antagonists of the vitamin D receptor (VDR) signaling pathway - cell viability counter screen (AID 743225). Also: nearly all actives have a fitted effect of over 50% in size. The gist of the method:
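Viability counter screen run in the same wells as the beta-lactamase reporter assay: HEK 293T VDR-UAS-bla cells, 16 h compound exposure at 37C with 3 nM (final) 1-alpha,25-dihydroxyvitamin D3. CellTiter-Glo luminescence, 30 min, room temperature.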

The nature of experiment [3]: qHTS assay to identify small molecule agonists of the NFkB signaling pathway - cell viability counter screen (AID 1159515; calls by dose curve; also: series mostly up to about 61 µM; nearly all actives have a fitted effect of over 55% in size). The method, boiled down: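 Read by CellTiter-Glo luminescence (30 min, room temperature) in the wells also used for the beta-lactamase FRET read. ME-180 NFkB-bla cells at 2,000 per well were plated overnight, then exposed to compound for 5 hr at 37 C.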

The nature of experiment [4]: qHTS assay to identify small molecule agonists of the endoplasmic reticulum stress response signaling pathway - cell viability counter screen (AID 1159517; calls by dose curve; also: series mostly up to about 61 µM; nearly all actives have a fitted effect of over 50% in size). The gist of the method: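 ESRE-bla HeLa cells (1,500/well) were plated overnight at 37 C and exposed to compounds for 5 hr. After the 2 hr beta-lactamase substrate read, CellTiter-Glo went into the same wells, and luminescence was read after 30 min at room temperature.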

A short description of experiment [5]: qHTS assay to identify small molecule antagonists of the retinoid-related orphan receptor gamma (ROR-gamma) signaling pathway - cell viability counter screen (AID 1159520). Also: nearly all actives have a fitted effect of over 50% in size. Also: potency is read from the fitted curve at half-maximal effect. The gist of the method:
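Cytotoxicity was read from cellular ATP (CellTiter-Glo luminescence) after 16 hr at 37 C with 1 uM doxycycline induction. The inducer was added 2 hr after compound transfer to Tet-on ROR gamma CHO cells.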

The target of experiment [6] is Nuclear receptor ROR-gamma (Homo sapiens) (UniProt P51449). Kind of experiment: qHTS assay to identify small molecule antagonists of the retinoid-related orphan receptor gamma (ROR-gamma) signaling pathway (AID 1159521; also: nearly all actives have a fitted effect of over 50% in size; also: potency is read from the fitted curve at half-maximal effect). The method, boiled down:
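Luminescence readout (ONE-Glo, 30 min RT) after 16 h doxycycline induction; loss of signal scored as antagonism. CHO cells with TET-inducible RORγ and RORE-LUC reporter; compounds added 2 h before 1 uM final doxycycline.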

The nature of experiment [7]: qHTS assay to identify small molecule agonists of the AP-1 signaling pathway - cell viability counter screen (AID 1159525; calls by dose curve; also: nearly all actives have a fitted effect of over 55% in size). The gist of the method: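 Intracellular ATP by Cell Titer Glo luminescence (30 min, RT) in the same ME-180 AP-1-bla wells after the 5 h compound exposure at 37 °C. Normalised to tetra n-octyl ammonium bromide and DMSO controls.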
A short description of experiment [8]: qHTS assay to identify small molecule agonists of the AP-1 signaling pathway (AID 1159526; calls by dose curve).
The target in experiment [9] is Retinoic acid receptor RXR-alpha (Homo sapiens) (UniProt P19793). Kind of experiment: qHTS assay to identify small molecule agonists of the RXR signaling pathway (AID 1159527; calls by dose curve; also: nearly all actives have a fitted effect of over 35% in size). The gist of the method: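 Agonist mode; 9-cis retinoic acid positive control. HEK 293T UAS-bla reporter cells, 2% charcoal-stripped FBS, 16 hr compound exposure at 37 C/5% CO2. LiveBLAzer B/G FRET substrate 2 hr RT; ex 405, em 460/530 nm.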
Chain of Retinoic acid receptor RXR-alpha (Homo sapiens) (P19793 whole entry, looked up): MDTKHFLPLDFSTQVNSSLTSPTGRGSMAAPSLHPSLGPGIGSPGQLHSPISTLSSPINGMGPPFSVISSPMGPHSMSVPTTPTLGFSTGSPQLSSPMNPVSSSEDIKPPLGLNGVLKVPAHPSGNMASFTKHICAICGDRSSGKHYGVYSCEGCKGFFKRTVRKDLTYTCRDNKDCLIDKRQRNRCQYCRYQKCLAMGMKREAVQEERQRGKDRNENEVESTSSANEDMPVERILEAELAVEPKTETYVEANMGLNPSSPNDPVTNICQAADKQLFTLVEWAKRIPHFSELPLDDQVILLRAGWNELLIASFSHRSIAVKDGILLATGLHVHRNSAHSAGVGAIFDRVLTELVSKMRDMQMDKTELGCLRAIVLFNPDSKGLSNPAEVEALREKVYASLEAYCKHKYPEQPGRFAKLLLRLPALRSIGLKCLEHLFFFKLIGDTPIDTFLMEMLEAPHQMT

The nature of experiment [10]: qHTS assay to identify small molecule agonists of the RXR signaling pathway - cell viability counter screen (AID 1159529). The gist of the method:
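Luminescence from CellTiter-Glo (30 min, RT) measured viability in the same wells as the beta-lactamase reporter readout. Cells: GeneBLAzer RXR-alpha HEK 293T, 2% charcoal-stripped FBS. Compound exposure 16 hr, 37 C.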

The nature of experiment [11]: qHTS assay to identify small molecule agonists of the retinoic acid receptor (RAR) signaling pathway (AID 1159553). Also: potency is read from the fitted curve at half-maximal effect. The gist of the method:
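Luminescence was measured 30 min after luciferase reagent addition at room temperature. Before that, C3RL4 reporter cells (1,000 per well, plated overnight) were treated with compound for 6 hr at 37 C and 5% CO2.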

The nature of experiment [12]: qHTS assay to identify small molecule antagonists of the estrogen related receptor (ERR) signaling pathway - cell viability counter screen (AID 1224818). Also: series mostly up to about 46 µM. The method, boiled down: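 Cytotoxicity counter screen: fluorescence from CellTiter-Fluor, added after 17.5 h compound exposure at 37 C and read 30 min later. ERR cell line seeded at 2,000 cells/well, preincubated 6 h before dosing.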

A short description of experiment [13]: qHTS assay to identify small molecule antagonists of the estrogen related receptor (ERR) signaling pathway (AID 1224819). The gist of the method:
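LOPAC library screened for antagonism as reduced One-Glo luminescence in ERR reporter cells (2,000/well). Compounds were added after 6 h pre-incubation and left 18 h at 37C; reading followed a 30 min room-temperature reagent step.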

The nature of experiment [14]: qHTS assay to identify small molecule agonists of the estrogen related receptor (ERR) signaling pathway (AID 1224820). The method, boiled down: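 An ERR cell line provided by NTP was seeded at 2,000 cells per well and allowed to settle for 6 h before compounds in DMSO were added. After 18 h at 37 C, luciferase activity was measured by One-Glo luminescence.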
Experiment [15] has as its system estrogen-related receptor alpha (ERRalpha) with PGC-1alpha coactivator, human. Kind of experiment: qHTS assay to identify small molecule antagonists of the estrogen related receptor signaling pathway with the pleiotropic PPARgamma coactivator (PGC) (AID 1224821; calls by dose curve). The method, boiled down:
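A PGC/ERR cell line supplied by NTP is seeded, allowed 6 h at 37 C, and treated with test compounds in DMSO for 18 h. Signal is then measured as luciferase luminescence using One-Glo.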

A short description of experiment [16]: qHTS assay to identify small molecule antagonists of the estrogen related receptor signaling pathway with the pleiotropic PPARgamma coactivator (PGC) cell viability counter screen (AID 1224822; also: series mostly up to about 46 µM). The method, boiled down: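 Viability counter-screen read by fluorescence intensity after 30 min with CellTiter-Fluor at 37 C; PGC/ERR reporter cells were exposed to compounds for 17.5 h at 37 C following a 6 h preincubation.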

The nature of experiment [17]: qHTS assay to identify small molecule antagonists of the retinoic acid receptor (RAR) signaling pathway (AID 1159552; also: nearly all actives have a fitted effect of over 50% in size; also: potency is read from the fitted curve at half-maximal effect). The gist of the method: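 Luminescence from a RARE luciferase reporter in C3RL4 cells served as read-out. Cells received compounds together with 1 uM final retinol and incubated 6 hr at 37 C before detection reagent was added for 30 min at room temperature.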

The nature of experiment [18]: qHTS assay to identify small molecule antagonists of the retinoid acid receptor (RAR) signaling pathway - cell viability counter screen (AID 1159551). Also: nearly all actives have a fitted effect of over 35% in size. The method, boiled down: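 Cytotoxicity counter screen: ATP content quantified by CellTiter-Glo luminescence in C3RL4 cells treated 6 hr at 37 C with compound and retinol (1 uM final). Cells plated at 1,000/well and cultured overnight before dosing.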

Experiment [19] can be described thus: qHTS assay to identify small molecule agonists of the endoplasmic reticulum stress response signaling pathway (AID 1159516; active = well fitted activation curve with a large enough effect in the signal ratio in the repeat runs, not every such curve was filed as active; the % refers to the signal ratio; also: potency is read from the fitted curve at half-maximal effect). The gist of the method: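 Ratiometric FRET readout (405 nm excitation; 460 and 530 nm emission) of a beta-lactamase gene driven by the ER stress response element, after 2 hr substrate loading. HeLa ESRE-bla cells were seeded overnight and treated with compounds for only 5 hr at 37 C.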

SMILES strings stand for the structures. Results filed as inconclusive are left out. Unmarked numbers belong to inactive results. Active and inactive are the calls of the source. Unless noted, calls follow the shape of the dose curve; as a rule, active = well fitted curve in the direction sought with a large enough effect in the repeat runs; inconclusive = weak or mixed curves; inactive = no such curve, though single readings can be large; an effect the other way counts as inactive or inconclusive.

In the case of `CC12CC3CC(C)(C1)CC(N)(C3)C2`, the Potency entry in experiment [1], in [2], in experiment [3], in experiment [4], in experiment [5] and in experiment [6] was “inactive” each time. Moreover, the Potency result in experiment [7], in experiment [9], in experiment [10], in experiment [11], in [13] and in [15] was “inactive” each time. Besides, the outcome in experiment [8], in experiment [12], in experiment [14] and in [16] was inactive.

For the compound `O=[N+]([O-])C1(Br)COCOC1`, the Potency result in experiment [2], in experiment [3], in [4] and in [7] was “inactive” throughout. Also, the Potency was 24.3 µM (active) in [5], 24.3 µM (active) in experiment [6] and 43.3 µM (active) in [17]. The compound was classed as inactive in experiment [8].

Take `CC(C(=O)O)c1ccc(C(=O)c2cccs2)cc1` (stereo unspecified): the Potency result in experiment [1], in experiment [2], in experiment [3], in experiment [4], in experiment [5] and in experiment [6] was “inactive” throughout. The Potency result in experiment [7], in experiment [9], in experiment [10], in experiment [18], in experiment [17] and in [11] was “inactive” each time. Also, the compound was classed as inactive in [8].

Take `COc1ccc2nc(S(=O)Cc3ncc(C)c(OC)c3C)[nH]c2c1` (stereo unspecified): the Potency result in experiment [1], in experiment [2], in [3], in experiment [4], in experiment [5] and in experiment [6] was “inactive” each time. For the same compound, the Potency result in experiment [7], in [9], in experiment [10], in [18] and in experiment [17] was “inactive” throughout. In addition, the compound was classed as inactive in experiment [8]. Also, in [11], the Potency is 67.8 µM (active).

As for `Cc1cn([C@H]2C[C@H](F)[C@@H](CO)O2)c(=O)[nH]c1=O`, the Potency entry in [1], in experiment [2], in experiment [3], in experiment [19], in [5] and in experiment [6] was “inactive” each time. Further, the Potency entry in experiment [7], in experiment [9], in [10], in experiment [18] and in experiment [11] was “inactive” throughout. Further, the outcome in experiment [8] was inactive.

Consider `CC[C@@H](CO)NCCN[C@@H](CC)CO`, for which the Potency entry in experiment [2], in experiment [3], in experiment [19], in [5], in experiment [6] and in [7] was “inactive” throughout. Moreover, the Potency entry in [9], in experiment [10], in [18], in [17] and in [11] was “inactive” each time. Also, the call in experiment [8] was inactive.

As for `CC(=O)NNC(C)=O`, the Potency result in experiment [1], in experiment [3], in [19], in experiment [5], in [7] and in experiment [9] was “inactive” each time. Further, the Potency result in [10], in experiment [18] and in experiment [17] was “inactive” each time. Besides, the result in experiment [8] was inactive.

On to `CCCCOCCOC(=O)c1cccnc1`, for which the Potency entry in experiment [1], in [2], in experiment [3], in experiment [4], in experiment [5] and in experiment [6] was “inactive” each time. The Potency result in experiment [7], in experiment [9], in experiment [10] and in experiment [18] was “inactive” throughout. For the same compound, the compound was classed as inactive in experiment [8].

With `O=C(O)c1cccc(C[C@@H]2COc3ccc(OCc4nc5cc(F)ccc5s4)cc3[C@@H]2O)c1`, the Potency result in experiment [1], in experiment [2], in experiment [3], in experiment [4], in experiment [5] and in experiment [6] was “inactive” each time. In addition, the Potency result in [7], in experiment [10] and in experiment [18] was “inactive” each time. In [8], the call was inactive.

With `O=NN(CCCl)C(=O)NCCCl`, the Potency entry in experiment [2], in [3], in [19], in experiment [5], in [6] and in experiment [7] was “inactive” throughout. Moreover, the Potency entry in experiment [10], in [18], in experiment [13] and in experiment [15] was “inactive” in each case. The outcome in experiment [8], in experiment [12], in experiment [14] and in experiment [16] was inactive.

Regarding `CC1C(C)(C)C2=C(C(=O)CCC2)C1(C)C` (stereo unspecified), the Potency result in experiment [2], in experiment [3], in experiment [4], in [5], in [6] and in [7] was “inactive” in each case. The Potency entry in [9], in [10], in experiment [18], in experiment [17] and in [11] was “inactive” throughout.

Take `O=C(CCS)OCC(COC(=O)CCS)(COC(=O)CCS)COC(=O)CCS`: the Potency result in [2], in experiment [3], in experiment [5], in experiment [6], in [7] and in [9] was “inactive” throughout. The Potency in experiment [19] is 8.71 µM (active). The call in experiment [8] was inactive.

Consider `CCOC(=O)c1ccc(NC(=O)CN2CCCCC2)cc1`, for which the Potency entry in [1], in experiment [2], in experiment [3], in [4], in experiment [5] and in [6] was “inactive” in each case. Moreover, the Potency result in [7], in [9], in [10], in [18] and in experiment [17] was “inactive” each time. Also, in [8], the compound was called inactive. The Potency in [11] was 21.1 µM (active).

The values above are taken from PubChem BioAssay (Tox21).
